# High-throughput results: PubChem, National Center for Advancing Translational Sciences (NCATS)
# Rango-impB inh: Rango-importin beta binding inhibition. Rango CFP/YFP FRET sensor + importin beta, 45 min. Potency, µM (series often up to 92.2 µM), without a hit: at the highest dose inhibition of complex formation. hit rate 0.031% among 340,000. AID 540263; calls by dose curve;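 further: 0% = DMSO wells and 100% = buffer wells lacking importin beta; nearly all actives have a fitted effect of over 15% in size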
#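 FRET biosensor (snurportin 1 IBB flanked by EYFP and cerulean), 50 nM, with compound 5 min, then 0.125 microM importin beta in PBS, 1 mM DTT, 0.02% Tween-20, 0.1% BSA. CFP/YFP ratio read after 45 min at room temperature; pre-read flags interference.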
# ASM inhibitor: inhibitors of human secretory acid sphingomyelinase | placental ASM, HMU-PC fluorogenic substrate, 60 min | Potency, µM (titrated, usually from 57.5 µM), without a hit: at the highest dose activity change, negative = inhibition, actives largely listed as inhibitors | hit rate 0.006% among 340,000
# Target sequence (P17405 47-631 limits assumed): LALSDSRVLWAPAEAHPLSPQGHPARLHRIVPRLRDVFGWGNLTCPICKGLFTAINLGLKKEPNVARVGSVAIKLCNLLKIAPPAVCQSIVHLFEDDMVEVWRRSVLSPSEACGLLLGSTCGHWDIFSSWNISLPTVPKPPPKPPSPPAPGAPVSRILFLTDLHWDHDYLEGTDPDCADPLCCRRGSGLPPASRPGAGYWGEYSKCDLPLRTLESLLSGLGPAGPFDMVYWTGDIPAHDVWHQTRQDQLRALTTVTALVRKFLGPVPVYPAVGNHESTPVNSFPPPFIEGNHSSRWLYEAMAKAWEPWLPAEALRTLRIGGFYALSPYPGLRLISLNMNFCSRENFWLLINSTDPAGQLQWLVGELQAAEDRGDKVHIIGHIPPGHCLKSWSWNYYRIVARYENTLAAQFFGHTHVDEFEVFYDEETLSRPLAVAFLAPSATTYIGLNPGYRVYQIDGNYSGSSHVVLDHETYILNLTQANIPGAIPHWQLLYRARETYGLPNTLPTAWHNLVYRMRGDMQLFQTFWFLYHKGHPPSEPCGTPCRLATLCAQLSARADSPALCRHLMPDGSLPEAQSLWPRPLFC
#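 HMU-PC0 cleavage (9 uM final) by human placental ASM, 60 min at 37 °C following 10 min compound exposure at RT; stopped at pH 10, fluorescence Ex 386/Em 447 nm.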
# Abeta yeast res: compounds reversing amyloid beta toxicity in yeast; yeast expressing A-beta42, growth rescue, OD600, 48 h; response scale: 0% DMSO, 100% iron-clioquinol control; AID 1347071; Potency, µM (doses to about 46.1 µM), most hits filed as activators; hit rate 0.063% among 410,000; further: nearly all actives have a fitted effect of over 55% in size
#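 Yeast growth medium received pinned compounds, then yeast cells expressing toxic A-beta were added; plates incubated at 30 C for 48 hr. Growth read as absorbance at 600 nm, normalized to DMSO and equimolar FeCl3 plus clioquinol controls.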
# TDP-43 yeast inh: rescues yeast growth from TDP-43 toxicity; TDP-43 expressing yeast growth rescue, BacTiter-Glo, 24 h; Potency, µM (highest dose often 46.1 µM), without a hit: at the top dose growth rescue (activation), actives largely listed as activators; hit rate 1.8% among 410,000; AID 652104; further: % of control where 0% means no effect; nearly all actives have a fitted effect of over 50% in size
#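 Galactose-induced TDP-43 yeast, OD600=0.02, compound pinned; 24 hr, 30 deg C; BacTiter-Glo luminescence for growth. Inhibitors of TDP-43 toxicity read as activators.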
# Rango release inh: inhibition of RanGTP-driven Rango-importin beta dissociation | Potency, µM (doses to about 46.1 µM), for inactives: top-dose activity change, negative = inhibition | hit rate 0.071% among 340,000 | AID 540253 | Biochemical FRET Rango-importin beta, RanGTP-induced dissociation | O95149+P62826; calls by dose curve; further: % of control where 0% means no effect; nearly all actives have a fitted effect of over 45% in size
#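 FRET read at 45 min, room temperature: inhibitors block the CFP/YFP signal rise when RanGTP (0.6 uM Ran, 2 mM GTP, 0.2 uM RCC1) frees Rango (0.1 uM) from importin beta (0.25 uM). Pre-read after 5 min compound exposure flags interference.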
# aSyn rescue: rescues yeast growth from alpha-synuclein toxicity. Yeast expressing alpha-synuclein, growth rescue, BacTiter-Glo, 24 h. Potency, µM (top dose mostly 46.1 µM), without a hit: at the highest dose growth rescue (activation), most hits filed as activators. hit rate 0.14% among 370,000. AID 652106; further: % of control where 0% means no effect; nearly all actives have a fitted effect of over 65% in size
#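 Rescue of yeast growth: cells expressing toxic alpha-synuclein, induced in galactose at OD600 0.02, incubated with compound 24 h at 30 C. ATP luminescence quantified growth; inhibitors of toxicity appear as activators.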
# An asterisk follows results filed as active; i = inactive; ? = inconclusive; . = not tested or not shown; [ ] = another dose, or the depositor's remark. Only some compounds are listed: those with a hit (about 2% of all), similar ones and a draw of the others. Unless noted, the call rests on the fitted dose curve; in most records, active means well fitted curve in the direction sought with a large enough effect; inconclusive means small, poorly fitted or top-dose-only effect, or another doubt; inactive means no such curve, though single readings can be large; an effect the other way counts as inactive or inconclusive. Potency means the concentration at half of the fitted maximal effect.
SMILES,Rango-impB inh,ASM inhibitor,Abeta yeast res,TDP-43 yeast inh,Rango release inh,aSyn rescue
Cc1ccc(-n2c(C)cc(C(=O)CSc3nnnn3C)c2C)cc1,-3.5%,-11.8%,i,31.6µM*,11.0%,0.5%
Cc1ccn2c(=O)cc(COc3ccc(NC(=O)COc4ccccc4)cc3)nc2c1,.,.,i,20.7%,.,.
Cc1nc(NC(=O)CCc2ccccc2)sc1C,-1.3%,-0.2%,i,12.6µM*,-2.3%,1.8%
Cc1c(C(=O)N2CCN(Cc3nccn3C)CC2)oc2c(F)cccc12,.,.,i,?,.,1.3%
Nc1nnc(-c2ccc(Cl)cc2Cl)s1,0.1%,2.3%,i,11.2µM*,17.1%,14.6%
O=C(CCc1nc2ccccc2s1)NCc1ccccc1F,-5.1%,4.7%,20µM*,12.4%,-6.3%,-0.5%
O=S1(=O)c2ccccc2N(Cc2ccccc2F)c2ccccc21,.,.,i,-0.6%,.,.
Cc1nc(SCC(=O)Nc2nccs2)c(C#N)c(C)c1C,?,28.8%,i,15.2%,25.9µM*,-9.8%
Cc1ccc(OCC(=O)NNC(=S)NC(=O)C2CCCCC2)c(C)c1,1.0%,-3.1%,i,12.6µM*,13.4%,?
O=C(c1ccc(-c2ccc([N+](=O)[O-])cc2)o1)N1CCCC(C(F)(F)F)C1 (stereo not given),-2.2%,4.6%,i,35.5µM*,-12.3%,-8.6%
COc1ccc(CNC(=O)c2sc(=O)n(Cc3ccccc3OC)c2C)cc1,.,.,i,25.1µM*,.,8.7%
S=Cc1nc2ccccc2[nH]1,.,.,.,.,.,-0.5%
CN1CCC2(CC1)N=C(c1ccc(F)cc1)C(=S)N2C(=O)c1ccc(C(C)(C)C)cc1,4.5%,-18.0%,i,20µM*,4.9%,13.9%
CCC(C)C(=O)Nc1nc(C)c(-c2csc(Nc3ccc(Cl)cc3)n2)s1 (stereo not given),?,0.4%,i,28.4%,-14.0%,4.4%
COc1cccc(/C=C/c2nccc3ccccc23)c1OC,.,.,.,.,.,-13.3%
CCCCCCCSc1nsc(N)n1,-0.7%,1.9%,i,12.6µM*,0.2%,-14.8%
COc1ccccc1-c1cc(NC=O)c2ncc(-c3cccc(C(=O)N(C)C)c3)n2c1,.,.,i,16.7%,.,1.4%
CC(C)(C)NCC(=O)N/N=C/c1ccc(OCc2ccccc2)cc1,-1.1%,-0.7%,i,22.4µM*,6.5%,3.8%
CC(=O)c1ccc(N2C(=O)Nc3ccccc3S2(=O)=O)cc1,.,.,i,17.4%,.,.
S=C1NC(c2ccccc2)=NCN1c1ccccc1,0.4%,2.9%,i,12.6µM*,-2.6%,-0.2%
Cc1ccc(-c2c(C(=O)NCc3ccccc3)oc(=O)c3ccccc23)cc1,-3.1%,-0.3%,i,-4.8%,1.9%,0.2%
Cc1cc(C)c(C#N)c(Sc2ccc(N)cc2)n1,-0.1%,2.1%,i,16.1%,18.3%,9.5%
Cc1cccn2c(=O)c(C=O)c(Cl)nc12,-2.6%,242.0%,i,10µM*,12.6%,21.4%
Nc1nc(Cl)nc2c1ncn2C1CCC(CO)O1 (stereo not given),.,.,i,16.6%,.,0.6%
CCSc1ncc(Cl)c(C(=O)Nc2sc3c(c2C(=O)OC)CCCC3)n1,.,.,.,.,.,-9.0%
SMILES,Rango-impB inh,ASM inhibitor,Abeta yeast res,TDP-43 yeast inh,Rango release inh,aSyn rescue
Cc1ccccc1NC1=C(Cl)C(=O)OC1OC(=O)c1ccco1 (stereo not given),-7.3%,-0.2%,i,-9.9%,-13.8%,2.5%
CC1(Cc2ccccc2F)C(=O)Nc2c(Cl)ccc(Cl)c21 (stereo not given),.,.,i,2.2%,.,11.2µM*
Oc1ccccc1/C=N/NC(=S)NC1CC2CCC1C2 (stereo not given),-2.1%,245.7%,?,?,-10.3%,?
CCOC(=O)c1cc(-c2ccc(C)cc2)n(CCC(=O)NC(C)CC)c1C (stereo not given),0.0%,-12.5%,i,14.1µM*,?,0.9%
COc1cccc(C2=C(C(C)=O)Sc3nncn3N2C(C)=O)c1,.,.,i,35.5µM*,.,.
CCc1ccccc1NC(=O)Cn1ccn(-c2cc(C)cc(C)c2)c(=O)c1=O,.,.,i,2.3%,.,.
O=C(CSc1nccn1Cc1ccc(F)cc1)Nc1nc2ccccc2s1,.,.,?,?,.,20µM*
CCOc1ccc(C2c3c(-c4ccc(C)cc4)n[nH]c3C(=O)N2c2ccc(Cl)cc2)cc1 (stereo not given),.,.,i,14.0%,.,.
CN(C)c1ccc(/C=C/c2c(F)cnc3ccccc23)cc1,.,.,.,.,.,1.4%
Cc1ccc2nc(NC(=O)CSc3nccn3Cc3ccc(Cl)cc3)sc2c1,.,.,i,11.2µM*,.,.
CCOc1ccccc1NC(=O)c1nc2nc(C)cc(C(F)F)n2n1,.,.,i,?,.,.
Cn1cc(C(=O)O)c(=O)c2cc(S(=O)(=O)N3CCOCC3)ccc21,.,.,i,0.0%,.,.
CCOc1cc(-c2ccc(OC(=O)c3ccc(Cl)cc3)c(OC)c2)cc(=O)c2c(C)oc(C)c12,.,.,i,0.0%,.,.
Cc1ccc(OCC(=O)NC(=S)Nc2ccccn2)c(Br)c1,-1.8%,2.9%,i,-5.3%,-10.4%,-9.3%
c1ccc(Nc2ncnc3sc4c(c23)CCC4)cc1,-3.3%,-2.3%,i,1.6%,-14.9%,3.3%
O=C(Nc1nc(-c2cccs2)c(C(=O)C(F)(F)F)s1)c1ccco1,?,-10.4%,i,14.1µM*,?,5.9%
O=C1C=C(c2cc3ccccc3s2)C[C@@H](c2ccc(F)cc2)C1,-2.0%,-9.7%,i,17.8µM*,-7.9%,0.5%
CCOC(=O)c1c(C)oc2cc(Br)c(O)c(Br)c12,2.1%,-5.8%,i,12.6µM*,1.6%,4.1%
COc1ccc(C(=O)Nc2ccc(S(=O)(=O)Nc3nccnc3OC)cc2)cc1,-2.1%,-9.6%,i,0.316µM*,?,-12.4%
O=C(Nc1nccs1)C(Br)C(Br)c1ccccc1 (stereo not given),-0.4%,-0.4%,i,10µM*,-8.3%,0.4%
O=C1NC(c2cccc3ccccc23)Nc2ccc(Cl)cc21 (stereo not given),-1.7%,136.4%,i,11.2µM*,-8.3%,1.2%
CC(=O)N1N=C(c2ccc(Br)cc2)CC1c1ccc(Br)cc1 (stereo not given),.,.,i,5.8%,.,8.8%
CCOC(=O)c1c(NC(=O)c2ccc(Br)cc2)sc2c1CCCC2,.,.,i,-4.0%,.,.
Cc1nc2cccnc2n1C1CCN(S(C)(=O)=O)CC1,.,.,i,3.2%,.,.
Cc1cccc(C)c1OCC(=O)N(Cc1ccc(Cl)cc1)CC1CCCO1 (stereo not given),.,.,i,13.9%,.,.
